Source: PubChem
The list is not random: actives were taken first. Their share in the collection is about 3.2%.
S16 F2sN tox = S16 Schwann cell cytotoxicity; S16 Pmp22-F2sN Schwann cells viability, CellTiter-Glo, 24 h; Potency, µM (top dose mostly 57.5 µM), without a hit: at the highest dose activity change, negative = cytotoxicity, most hits filed as cytotoxic; 43,000 tested, 0.48% active; AID 1508642; further: potency means the concentration at half of the fitted maximal effect; on the % scale 0 is the no-effect control and ±100 the full control effect; nearly all actives have a fitted effect of over 65% in size
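Seed 500-1,000 S16 Pmp22-F2sN cells per well in phenol-red-free DMEM with 10% heat-inactivated FBS; pin-add 23 nL compound; incubate 24 h at 37C; add CellTiter-Glo, wait 15 min protected from light; read luminescence.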
p53null 39C kill = p53 null cell cytotoxicity, nonpermissive temperature | AID 904 | Potency, µM (highest dose often 46.1 µM), for inactives: at the top dose activity, negative = cell killing, most hits filed as cytotoxic | H1299 p53-null (neo) cells, 39C, ATPlite viability, 24 h | 55,000 tested, 0.97% active;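 further: potency means the concentration at half of the fitted maximal effect; 0% = DMSO only and -100% = full killing by 100 µM tamoxifen; nearly all actives have a fitted effect of over 50% in size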
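ATP-luminescence viability readout (ATPlite, 20 min RT) after 24 hr compound treatment at 39C of H1299-neo or H1299-p53A138V cells; titration up to 46 uM; normalized to DMSO and 100 uM tamoxifen; Hill-fit AC50.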
mTORC1 inh = inhibitors of mTORC1 signaling in Tsc2-/- p53-/- MEF cells; Tsc2-/- p53-/- MEF, phospho-rpS6 immunofluorescence/PI, 24 h; Potency, µM (top dose mostly 38.3 µM), without a hit: at the top dose activity change, negative = inhibition, actives largely listed as inhibitors; 44,000 tested, 0.78% active; AID 493208;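 further: potency means the concentration at half of the fitted maximal effect; plate controls were DMSO for no effect and rapamycin for full effect; nearly all actives have a fitted effect of over 50% in size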
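Readout is phospho-S6 Alexa 488 signal normalized to PI per well, reported as % active cells with thresholds set from rapamycin (7.5 nM) and DMSO controls. Cells: Tsc2-/-, p53-/- MEFs, 24 hrs compound at 37 C; PI cell number serves as viability.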
p53null 32C kill = selectivity test: cytotoxicity in p53 null cells, permissive temperature. H1299-neo p53 null cells, ATP luminescence, 24 h, 32C. Potency, µM (top dose mostly 46.1 µM), inactives show top-dose activity change, negative = cytotoxicity, most hits filed as cytotoxic. 55,000 tested, 0.62% active. AID 903;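 further: potency means the concentration at half of the fitted maximal effect; 0% = DMSO only and -100% = full killing by 100 µM tamoxifen; nearly all actives have a fitted effect of over 55% in size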
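We seeded p53-null H1299-neo cells, incubated them overnight at 37C, and added compounds across a range up to 46 uM. After 24 hours at 32C, ATP reagent was applied for 20 min at room temperature and luminescence recorded.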
PMP22 txn = PMP22 gene transcription modulation. S16 Pmp22-F2sN Schwann cells, FLuc/NLuc coincidence luminescence, 24 h. AID 1508649. Potency, µM (top dose mostly 57.5 µM), for inactives: at the top dose activity change, negative = inhibition, most hits filed as inhibitors. 43,000 tested, 2% active; active means clear falling dose curves in both reporters; inconclusive means both reporters move, but less clearly or upward; inactive means either reporter flat; the % is the NLuc reporter signal; further: potency means the concentration at half of the fitted maximal effect; on the % scale 0 is the no-effect control and ±100 the full control effect
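Luminescent read-out of sequential FLuc and NLuc signals from a reporter embedded in the Pmp22 3' UTR of S16 Schwann cells, taken after 24 h compound exposure at 37C; compounds reducing both signals score as inhibitors of expression.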
NLuc sat counter = inhibits NanoLuc at saturating substrate, PMP22 counter-screen. shares compounds with PMP22 txn. Secreted NLuc enzyme (filtered S16 cell medium), Nano-Glo luminescence. Potency, µM (series often up to 57.5 µM), for inactives: at the top dose activity change, negative = inhibition, hits mostly inhibitors. 690 tested, 4% active; further: potency means the concentration at half of the fitted maximal effect; on the % scale 0 is the no-effect control and ±100 the full control effect
NLuc Km ctr = inhibits NanoLuc under Km conditions, PMP22 counter-screen. shares compounds with PMP22 txn. secreted NLuc enzyme, coelenterazine luminescence, Km conditions. Potency, µM (highest dose often 57.5 µM), for inactives: at the highest dose activity change, negative = inhibition, actives largely listed as inhibitors. 690 tested, 5% active. AID 1508639; further: potency means the concentration at half of the fitted maximal effect; on the % scale 0 is the no-effect control and ±100 the full control effect
FLuc counter = counter-screen for PMP22 expression modulators: firefly luciferase inhibition; purified P. pyralis FLuc, luminescence, 10 min; 690 tested, under 10 active; Potency, µM (doses to about 57.5 µM), inactives show at the top dose activity, negative = inhibition, actives largely listed as inhibitors; AID 1508640; shares compounds with PMP22 txn; further: % of control where 0% means no effect
Target sequence (P08659 whole entry, looked up): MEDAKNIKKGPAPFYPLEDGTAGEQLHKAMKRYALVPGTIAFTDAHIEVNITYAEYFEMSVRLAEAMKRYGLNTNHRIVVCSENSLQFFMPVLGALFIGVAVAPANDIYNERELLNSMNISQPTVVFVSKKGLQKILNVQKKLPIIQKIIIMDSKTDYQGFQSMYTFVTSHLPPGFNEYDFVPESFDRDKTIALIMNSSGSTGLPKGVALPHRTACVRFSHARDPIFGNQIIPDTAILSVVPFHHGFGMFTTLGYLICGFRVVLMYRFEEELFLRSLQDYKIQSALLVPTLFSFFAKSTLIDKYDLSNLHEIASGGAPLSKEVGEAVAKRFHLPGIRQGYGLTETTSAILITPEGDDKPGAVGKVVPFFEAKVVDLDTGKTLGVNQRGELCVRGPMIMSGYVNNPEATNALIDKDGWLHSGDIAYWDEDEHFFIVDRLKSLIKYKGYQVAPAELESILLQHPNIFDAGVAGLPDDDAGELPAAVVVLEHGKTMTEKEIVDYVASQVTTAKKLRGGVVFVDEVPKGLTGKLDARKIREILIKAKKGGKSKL
S16 viab conf = confirmation of cytotoxicity in S16 Pmp22-F2sN Schwann cells (luciferase reporters placed in the Pmp22 gene) | shares compounds with PMP22 txn | S16 Schwann cells viability, CellTiter-Glo ATP luminescence, 24 h | Potency, µM (titrated, usually from 57.5 µM), inactives show top-dose activity change, negative = viability loss, hits mostly cytotoxic | 690 tested, 7% active | AID 1508641; further: potency means the concentration at half of the fitted maximal effect; on the % scale 0 is the no-effect control and ±100 the full control effect
PMP22 txn cnf = PMP22 transcription modulation, confirmatory. shares compounds with PMP22 txn. S16 Schwann cells Pmp22-F2sN, dual luciferase, 24 h. Potency, µM (top dose mostly 57.5 µM), without a hit: at the highest dose activity change, negative = inhibition, actives largely listed as inhibitors. 690 tested, 22% active. AID 1508646; active means clear falling dose curves in both reporters; inconclusive means both reporters move, but less clearly or upward; inactive means either reporter flat; the % is the FLuc reporter signal; further: potency means the concentration at half of the fitted maximal effect
PMP22 prot conf = rat PMP22 protein level modulation, confirmatory; shares compounds with PMP22 txn; S16 Schwann cells Pmp22-HiBiT, luminescence, 48 h; Potency, µM (titrated, usually from 27.9 µM), without a hit: at the highest dose activity change, negative = inhibition, most hits filed as inhibitors; 95 tested, under 10 active; AID 1508647
Target sequence (P25094 whole entry, looked up): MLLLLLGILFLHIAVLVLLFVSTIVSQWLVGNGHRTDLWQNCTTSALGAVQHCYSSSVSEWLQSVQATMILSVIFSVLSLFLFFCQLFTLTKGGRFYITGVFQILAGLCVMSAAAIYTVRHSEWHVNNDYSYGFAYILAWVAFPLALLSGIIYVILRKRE
Starred values were filed as active, the others as inactive; [ ] = dose if it differs, or a comment. Unless noted, the call rests on the fitted dose curve; in most records, active means well fitted curve in the direction sought with a large enough effect; inconclusive means small, poorly fitted or top-dose-only effect, or another doubt; inactive means no such curve, though single readings can be large; an effect the other way counts as inactive or inconclusive.

`CCS(=O)(=O)c1nc(S(=O)(=O)c2ccc(Cl)cc2)c(NCc2ccccc2Cl)s1` gave S16 F2sN tox -26%, p53null 39C kill 0%, mTORC1 inh -16%, p53null 32C kill -2%, PMP22 txn 4.8µM*, NLuc sat counter inconclusive, NLuc Km ctr inconclusive, FLuc counter 8%, S16 viab conf 4% and PMP22 txn cnf -21%.
`COc1cc(NC(=O)c2nc3ccccc3n(C)c2=O)cc(OC)c1OC` gave S16 F2sN tox 1%, p53null 39C kill inconclusive, mTORC1 inh -4%, p53null 32C kill -13% and PMP22 txn -3%.
`COCCNc1nc2c(c(=O)n(C)c(=O)n2C)n1Cc1c(F)cccc1Cl` gave S16 F2sN tox inconclusive, p53null 39C kill -25%, mTORC1 inh -1%, p53null 32C kill 3%, PMP22 txn 13µM*, NLuc sat counter 1%, NLuc Km ctr -2%, FLuc counter 4%, S16 viab conf 11% and PMP22 txn cnf -9%.
`Cc1ccc(CNC(=O)Cn2c(=O)n(Cc3ccccc3)c(=O)c3sc4ccccc4c32)cc1` gave S16 F2sN tox 4%, p53null 39C kill -7%, mTORC1 inh 1%, p53null 32C kill -2%, PMP22 txn 13µM*, NLuc sat counter -1%, NLuc Km ctr 7%, FLuc counter 9%, S16 viab conf -20% and PMP22 txn cnf 19µM*.
For Fc1ccc(-n2cc(-c3ccccc3)c3c(NCCc4ccccc4)ncnc32)cc1 the results were S16 F2sN tox -2%, p53null 39C kill 1%, mTORC1 inh -7%, p53null 32C kill 8% and PMP22 txn -5%.
For COc1ccc(C)cc1NC(=O)c1cc(S(=O)(=O)N2CCN(c3cccc(C)c3C)CC2)ccc1F the results were S16 F2sN tox -10%, p53null 39C kill 19%, mTORC1 inh inconclusive, p53null 32C kill -15%, PMP22 txn inconclusive, NLuc sat counter -2%, NLuc Km ctr 5%, FLuc counter -3%, S16 viab conf -4% and PMP22 txn cnf 7%.
For CCOC(=O)c1cc2c(=O)n3ccccc3nc2n(Cc2ccco2)c1=NC(=O)c1cc(C)cc(C)c1 the results were S16 F2sN tox inconclusive, p53null 39C kill inconclusive, mTORC1 inh -3%, p53null 32C kill inconclusive, PMP22 txn 5.6µM*, NLuc sat counter inconclusive, NLuc Km ctr inconclusive, FLuc counter 2%, S16 viab conf inconclusive, PMP22 txn cnf 4.6µM* and PMP22 prot conf inconclusive.
For O=C(Cn1c(-c2cccs2)cc2cc(F)ccc21)NCCCN1CCN(c2ccc(F)cc2)CC1 the results were S16 F2sN tox 0%, p53null 39C kill 2%, mTORC1 inh -6%, p53null 32C kill -4%, PMP22 txn inconclusive and PMP22 prot conf 3%.
Screening COc1ccc(CCN2C(=O)N(c3ccc(F)cc3)C(=O)C2CC(=O)Nc2ccc(F)c(F)c2)cc1 (stereo not given) returned S16 F2sN tox inconclusive, p53null 39C kill -16%, mTORC1 inh -2%, p53null 32C kill 1% and PMP22 txn inconclusive.
Screening CCOC(=O)/C(C#N)=C/c1ccc(-c2ccc(Br)cc2)o1 returned p53null 39C kill -11%, mTORC1 inh -4% and p53null 32C kill -10%.
Screening Cc1cccn2c(=O)c3cc(C#N)c(=O)n(-c4nnc(SCc5ccc(F)cc5)s4)c3nc12 returned S16 F2sN tox inconclusive, p53null 39C kill -24%, mTORC1 inh -5%, p53null 32C kill -14%, PMP22 txn 10µM*, NLuc sat counter -7%, NLuc Km ctr -2%, FLuc counter 11%, S16 viab conf 8% and PMP22 txn cnf -28%.
For Cc1ccc(NC(=O)c2sc3ncnc(N(C)C4CCCCC4)c3c2C)c(C)c1 the results were S16 F2sN tox -2%, p53null 39C kill 3%, mTORC1 inh 2%, p53null 32C kill 17% and PMP22 txn -46%.
Screening COCCn1c(SCc2ccccc2F)nc2c([nH]c3ccccc32)c1=O returned S16 F2sN tox 1%, p53null 39C kill 16%, mTORC1 inh -6%, p53null 32C kill -5%, PMP22 txn 11µM*, NLuc sat counter -6%, NLuc Km ctr 0%, FLuc counter 6%, S16 viab conf -21% and PMP22 txn cnf inconclusive.
Cc1ccc(NC(=O)c2ccc3c(=O)n4nc(Nc5ccccc5C)sc4nc3c2)cc1C was read as S16 F2sN tox 11%, p53null 39C kill inconclusive, mTORC1 inh -1%, p53null 32C kill -23%, PMP22 txn 9.5µM*, NLuc sat counter -10%, NLuc Km ctr inconclusive, FLuc counter -4%, S16 viab conf 27µM* and PMP22 txn cnf 13µM*.
`CCCN1CCN(CCCNC(=O)Cn2c(-c3cccs3)cc3cc(Cl)ccc32)CC1` gave S16 F2sN tox inconclusive, p53null 39C kill -3%, mTORC1 inh 0%, p53null 32C kill -1%, PMP22 txn 11µM*, NLuc sat counter 1%, NLuc Km ctr -3%, FLuc counter 2%, S16 viab conf inconclusive and PMP22 txn cnf inconclusive.
